Drawing on PubChem BioAssay (NCI), this text covers growth for 14 compounds.

SMILES strings stand for the structures. This is part of a sample that, as a whole, favours compounds with a hit. Of some 83,000 tested, about 20% had one in any assay.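 Treatment: one concentration, 48 hours, 96-well format. Scoring: percent growth, with anything below 10 considered active.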 Values without a mark were called inactive. The source made the active and inactive calls.

Some test systems named below: RPMI-8226 leukemia; OVCAR-8 ovarian; OVCAR-5 ovarian; OVCAR-4 ovarian; SK-OV-3 ovarian; IGROV1 ovarian; OVCAR-3 ovarian; HS 578T breast; NCI/ADR-RES ovarian.
What all share (test): NCI-60 one-dose screen, 48 h (100 = growth as untreated, 0 = no growth, -100 = all killed)
Conditions in all cases: 10 µM unless noted

As for `Cc1cc(C(N)=O)cc(C)c1C(=O)OCCCl`, the growth in the experiment with RPMI-8226 leukemia was 111%; in the experiment on OVCAR-8 ovarian, 102%; in the experiment on OVCAR-5 ovarian, 108%; in the experiment with OVCAR-4 ovarian, 103%; in the experiment with SK-OV-3 ovarian, 105%; in the experiment on IGROV1 ovarian it was 111%. Also, the growth in the experiment on OVCAR-3 ovarian is 99.5%; in the experiment on HS 578T breast, 97%; in the experiment with NCI/ADR-RES ovarian, 107%.
Take `Oc1ccc(Cl)cc1C(c1cc(Cl)ccc1O)C(Cl)(Cl)Cl`: the growth in the experiment on RPMI-8226 leukemia was 11.5%; in the experiment on OVCAR-8 ovarian, 29.6%; in the experiment on OVCAR-5 ovarian it was 8.25% (active); with OVCAR-4 ovarian, 20.6%; in the experiment on SK-OV-3 ovarian it was 32%; in the experiment on IGROV1 ovarian, 56%. For the same compound, the growth was -16.9% (active) in the experiment on OVCAR-3 ovarian, 0.476% (active) in the experiment on HS 578T breast and 4.17% (active) with NCI/ADR-RES ovarian.
Regarding `CCOC(=O)C1=NN(c2ccccc2)C(=O)/C1=C\N1C(=O)/C(=C/c2cccc(O)c2)SC1=S`, the growth in the experiment on RPMI-8226 leukemia was 88.1%; in the experiment on OVCAR-8 ovarian it was 95.8%; in the experiment on OVCAR-5 ovarian it was 121%; in the experiment on OVCAR-4 ovarian it was 98.8%; in the experiment on SK-OV-3 ovarian, 99.8%; with IGROV1 ovarian, 96%. Also, the growth with OVCAR-3 ovarian is 106%; in the experiment on HS 578T breast it was 94%; with NCI/ADR-RES ovarian, 99.3%.
Turning to `O=[N+]([O-])/C(=C/c1ccccc1)c1ccccc1`, the growth is 108% with RPMI-8226 leukemia; 105% in the experiment on OVCAR-8 ovarian; 103% in the experiment on OVCAR-5 ovarian; 99% with OVCAR-4 ovarian; 100% in the experiment with SK-OV-3 ovarian; 104% in the experiment with IGROV1 ovarian. For the same compound, the growth in the experiment with OVCAR-3 ovarian is 109%; in the experiment on HS 578T breast it was 110%; in the experiment with NCI/ADR-RES ovarian, 106%.
Consider `NC(=S)Nc1ccc2c(c1)Cc1ccccc1-2`, for which the growth is 62.1% in the experiment with RPMI-8226 leukemia; 84.5% in the experiment with OVCAR-8 ovarian; 101% in the experiment with OVCAR-5 ovarian; 83.4% in the experiment with OVCAR-4 ovarian; 98.1% in the experiment on SK-OV-3 ovarian; 88.3% with IGROV1 ovarian. Further, the growth in the experiment with OVCAR-3 ovarian is 98.3%; with HS 578T breast, 88.2%; in the experiment with NCI/ADR-RES ovarian, 88.2%.
`COc1ccc(NC(=O)/C(=C/N2C(=O)/C(=C/c3ccc(OC)c(OC)c3)NC2=S)C(C)=O)cc1`: the growth in the experiment on RPMI-8226 leukemia was 76.6%; in the experiment on OVCAR-8 ovarian it was 80.8%; in the experiment with OVCAR-5 ovarian, 99.3%; in the experiment with OVCAR-4 ovarian, 85.1%; in the experiment on SK-OV-3 ovarian, 55.9%; in the experiment on IGROV1 ovarian it was 74.7%. The growth in the experiment with OVCAR-3 ovarian is 79%; in the experiment on HS 578T breast, 40.7%; in the experiment with NCI/ADR-RES ovarian, 77.6%.
For `CN1CSC(=S)N(Cc2ccccc2)C1`, the growth in the experiment with RPMI-8226 leukemia is 31.4%; in the experiment with OVCAR-8 ovarian it was 97.8%; with OVCAR-5 ovarian, 103%; with OVCAR-4 ovarian, 112%; in the experiment on SK-OV-3 ovarian, 114%; in the experiment on IGROV1 ovarian, 92.9%. Besides, the growth in the experiment with OVCAR-3 ovarian was 65%; in the experiment on HS 578T breast, 108%; in the experiment on NCI/ADR-RES ovarian, 102%.
Regarding `CCN(CC)c1ccc(/C=C\C(=O)c2ccc(NC(C)=O)cc2)cc1`, the growth with RPMI-8226 leukemia is 76.9%; in the experiment on OVCAR-8 ovarian, 76%; in the experiment on OVCAR-5 ovarian, 68.5%; with OVCAR-4 ovarian, 90.6%; in the experiment on SK-OV-3 ovarian, 69.2%; in the experiment on IGROV1 ovarian, 75.5%. For the same compound, the growth was 104% in the experiment on OVCAR-3 ovarian, 55.1% with HS 578T breast and 37.9% in the experiment with NCI/ADR-RES ovarian.
Regarding `Cc1cc2nc(CC(=O)c3ccncc3)c(=O)[nH]c2cc1C`, the growth in the experiment with RPMI-8226 leukemia is 103%; with OVCAR-8 ovarian it was 102%; in the experiment with OVCAR-5 ovarian it was 97.2%; with OVCAR-4 ovarian, 93.8%; in the experiment with SK-OV-3 ovarian, 104%; in the experiment with IGROV1 ovarian, 105%. Also, the growth was 112% with OVCAR-3 ovarian, 66.8% in the experiment on HS 578T breast and 96.8% in the experiment on NCI/ADR-RES ovarian.
Regarding `CN(C)c1ccc(C(=C2C=CC(=[N+](C)C)C=C2)c2ccc(N(C)C)cc2)cc1`, the growth with RPMI-8226 leukemia was -51.8% (active); with OVCAR-8 ovarian it was -44.8% (active); in the experiment on OVCAR-5 ovarian, -34.4% (active); in the experiment with OVCAR-4 ovarian it was -18.5% (active); in the experiment with SK-OV-3 ovarian it was -90.9% (active); in the experiment with IGROV1 ovarian, -37.2% (active). The growth in the experiment with OVCAR-3 ovarian was -91.1% (active); in the experiment on HS 578T breast, 1.62% (active); in the experiment with NCI/ADR-RES ovarian it was -18.8% (active).
Take `O=[N+]([O-])c1ccc(C2N(Cc3ccc(Cl)cc3)CCN2Cc2ccc(Cl)cc2)cc1`: the growth is 83.9% in the experiment with RPMI-8226 leukemia; 91% in the experiment with OVCAR-8 ovarian; 89.6% in the experiment on OVCAR-5 ovarian; 102% in the experiment on OVCAR-4 ovarian; 90.1% in the experiment with SK-OV-3 ovarian; 85.9% in the experiment with IGROV1 ovarian. Further, the figures for the growth in the experiment with OVCAR-3 ovarian, in the experiment with HS 578T breast and in the experiment on NCI/ADR-RES ovarian were 91.3%, 102% and 87.6%, respectively.
`CN(C)CC(C)(CN(C)C)C(=O)/C=C/c1c(Cl)cccc1Cl`: the growth with RPMI-8226 leukemia was -4.62% (active); with OVCAR-8 ovarian, -26.2% (active); in the experiment with OVCAR-5 ovarian it was 53.1%; in the experiment with OVCAR-4 ovarian it was 62.2%; with SK-OV-3 ovarian, 91.9%; in the experiment on IGROV1 ovarian it was 73.6%. Moreover, the growth with OVCAR-3 ovarian is -31.3% (active); in the experiment on HS 578T breast, 71.9%; in the experiment on NCI/ADR-RES ovarian, -29.7% (active).
Regarding `Cc1c(O)ccc(SC#N)c1C`, the growth with RPMI-8226 leukemia was 96.6%; in the experiment on OVCAR-8 ovarian, 102%; in the experiment on OVCAR-5 ovarian, 97.3%; with OVCAR-4 ovarian, 107%; in the experiment on SK-OV-3 ovarian, 108%; in the experiment on IGROV1 ovarian it was 110%. The growth is 90.8% with OVCAR-3 ovarian, 124% in the experiment on HS 578T breast and 106% with NCI/ADR-RES ovarian.
Regarding `CC(C)(C)c1ccc(O)c(Br)c1`, the growth in the experiment with RPMI-8226 leukemia is 85%; in the experiment on OVCAR-8 ovarian, 103%; in the experiment with OVCAR-5 ovarian, 98.1%; in the experiment with OVCAR-4 ovarian it was 101%; with SK-OV-3 ovarian, 120%; in the experiment with IGROV1 ovarian, 111%. In addition, the values for the growth with OVCAR-3 ovarian, in the experiment on HS 578T breast and with NCI/ADR-RES ovarian were 99.2%, 96.4% and 100%, respectively.
